# In the supplement of paper PMC12645437, “Orthogonal IMiD-Degron Pairs Induce Selective Protein Degradation in Cells” (ACS Chemical Biology, 2025):
# The full ranking holds about 8,300 sequences; the median of “log2 fold change of degron read counts, EGFP-low vs EGFP+ sorted cells (limma voom), compound-induced degradation” is about -1.1, and the highest 2% start at about 3.2. For the sample, the highest values were picked, then their nearest neighbours and some sequences at random.
# T1: CRBN, Q96SW2
# T1 chain: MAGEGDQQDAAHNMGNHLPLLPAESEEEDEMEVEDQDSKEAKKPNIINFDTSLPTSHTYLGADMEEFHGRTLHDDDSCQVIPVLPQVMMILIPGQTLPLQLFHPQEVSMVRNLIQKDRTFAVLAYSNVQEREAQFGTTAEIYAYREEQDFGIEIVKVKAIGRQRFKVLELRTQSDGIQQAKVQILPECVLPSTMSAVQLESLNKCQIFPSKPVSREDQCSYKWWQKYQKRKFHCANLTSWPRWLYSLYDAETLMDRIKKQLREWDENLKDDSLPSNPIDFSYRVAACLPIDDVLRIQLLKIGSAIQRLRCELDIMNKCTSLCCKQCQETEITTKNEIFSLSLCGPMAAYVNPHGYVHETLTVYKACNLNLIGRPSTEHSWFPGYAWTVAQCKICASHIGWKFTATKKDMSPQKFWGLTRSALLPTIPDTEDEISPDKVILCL
# Molecular target: T1, CRBN, Q96SW2
# Assay: log2 fold change of degron read counts, EGFP-low vs EGFP+ sorted cells (limma voom), compound-induced degradation; higher = more compound-induced degradation of the degron-EGFP fusion; degrons are variants of IKZF1/3 zinc finger 2; compound dose not given here
# Settings: Jurkat, 18 h
# [1] = compound: compound 19 (5-tert-butyl-thalidomide)
# [2] = compound: compound 22 (5-morpholino-thalidomide)
# [3] = compound: compound 33 (diphenyl IMiD analogue)
# 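Also: pooled lentiviral library of zinc finger degron-EGFP fusions in mCherry-positive Jurkat cells, FACS-sorted after compound exposure, with degron abundance counted by next-generation sequencing.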
Sequence,log2 fold change of degron read counts [1],log2 fold change of degron read counts [2],log2 fold change of degron read counts [3],log2 fold change of degron read counts (compound: thalidomide)
"FSCDVCGAIFTQKGNLLRHIKL [46F_47S_49D_50V_52G_53A_54I_55F_67L_, Q9UKT9]",-0.277,-1.23,-0.103,-1.43
"FCCEICGREFTQKGNLLRHIKL [46F_47C_49E_50I_52G_53R_54E_55F_67L_, Q9UKT9]",-2.44,-2.4,-1.78,-1.56
"FNCPICGRDFTQKGNLLRHIKL [46F_47N_49P_50I_52G_53R_54D_55F_67L_, Q9UKT9]",-1.89,-1.85,-1.07,-1.09
"FSCSVCGHQFTQKGNLLRHIKL [46F_47S_49S_50V_52G_53H_54Q_55F_67L_, Q9UKT9]",-2.44,-3.11,-2.86,-2.7
"LCCEICGFECTQKGNLLRHIKL [46L_47C_49E_50I_52G_53F_54E_55C_67L_, Q9UKT9]",-0.329,-0.269,-0.566,0.603
"FHCNQCGAKFTQKGNLLRHIKL [46F_47H_49N_50Q_52G_53A_54K_55F_67L_, Q9UKT9]",-1.43,-1.66,-2.35,-1.73
"FLCDVCGAAFTQKGNLLRHIKL [46F_47L_49D_50V_52G_53A_54A_55F_67L_, Q9UKT9]",-0.47,-1.3,0.2,-0.799
"FFCEICGRCFTQKGNLLRHIKL [46F_47F_49E_50I_52G_53R_54C_55F_67L_, Q9UKT9]",0.787,0.568,0.232,-0.767
